The list is not random: actives were taken first. Their share in the collection is about 21%.
IL-1B inflam inh – qHTS for Inhibitors of Inflammasome Signaling: IL-1-beta AlphaLISA Primary Screen | THP-1 LPS/ATP IL-1B secretion, AlphaLISA, 16 h; active compounds read low | activity change, % at 57.5 µM | hit rate 4.7% among 360,000; in the data active = activity change below about -50%; inconclusive = mostly about -30% to -49%
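Secreted IL-1B measured by AlphaLISA bead assay after 16 h compound exposure of THP-1 cells; compounds (final up to 57.5 uM) added 1 h before LPS (250 ng/mL) and ATP (1.25 mM) stimulation; lower signal means less secretion.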
RORgamma inh – qHTS for inhibitors of ROR gamma transcriptional activity | Drosophila S2 Gal4-RORgamma UAS-luciferase reporter, 20 h | Potency, µM (highest dose often 53.6 µM), for inactives: at the highest dose activity change, negative = inhibition, most hits filed as inhibitors | hit rate 5.4% among 310,000 | AID 2551, 2010; note: potency is the fitted concentration of half-maximal effect; nearly all actives have a fitted effect of over 60% in size
Target sequence (P51450 whole entry, looked up, the tested form may be a part): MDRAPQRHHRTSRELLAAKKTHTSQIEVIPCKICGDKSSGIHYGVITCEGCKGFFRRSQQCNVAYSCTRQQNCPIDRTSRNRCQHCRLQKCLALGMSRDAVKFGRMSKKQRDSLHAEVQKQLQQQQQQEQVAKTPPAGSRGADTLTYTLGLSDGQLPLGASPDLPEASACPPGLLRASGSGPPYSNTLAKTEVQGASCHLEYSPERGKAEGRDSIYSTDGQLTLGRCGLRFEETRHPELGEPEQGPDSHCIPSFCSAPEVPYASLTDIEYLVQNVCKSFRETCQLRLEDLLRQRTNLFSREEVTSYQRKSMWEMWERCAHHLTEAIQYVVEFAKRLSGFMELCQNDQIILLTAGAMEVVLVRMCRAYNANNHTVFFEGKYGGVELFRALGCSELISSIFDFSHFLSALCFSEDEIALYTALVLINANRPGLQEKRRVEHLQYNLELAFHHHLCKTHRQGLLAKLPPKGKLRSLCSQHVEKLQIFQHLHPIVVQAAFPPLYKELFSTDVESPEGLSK
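Stable Schneider cell line, Gal4 DNA-binding domain fused to ROR gamma, UAS-luciferase. Cmpd 1 hr RT → CuSO4 700 uM final → 20 hr RT → luciferase reagent 10 min → luminescence.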
ELG1 DNA repair – qHTS screen for small molecules that inhibit ELG1-dependent DNA repair in human embryonic kidney (HEK293T) cells expressing luciferase-tagged ELG1. hit rate 2.3% among 330,000. HEK293T ELG1-luciferase reporter, luminescence, 16 h; DNA damage induced by 5-fluorouridine. AID 504467, 2011. Potency, µM (series often up to 46.1 µM), for the others: at the highest dose activity change, negative = inhibition, hits mostly inhibitors; note: potency is the fitted concentration of half-maximal effect; nearly all actives have a fitted effect of over 55% in size
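Reporter activity after DNA damage by 5-fluorouridine is monitored. Compound-treated cells incubate 16 hr at 37 °C, then ONE-Glo is added for 30 min before luminescence reading.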
DT40 TDP1 no CPT – qHTS for Inhibitors of human tyrosyl-DNA phosphodiesterase 1 (TDP1): qHTS in cells in absence of CPT; DT40 Tdp1-/- hTDP1 cells, no CPT, ATP luminescence, 48 h; Potency, µM (series often up to 46.2 µM), inactives show top-dose activity change, negative = growth inhibition, usual class: inhibitors; hit rate 15% among 420,000; AID 686978, 2013; note: potency is the fitted concentration of half-maximal effect; nearly all actives have a fitted effect of over 55% in size
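Chicken DT40 Tdp1-/- cells complemented with human TDP1, screened without camptothecin (DMSO vehicle only), 400 cells/well. Compounds pin-transferred, cells incubated at 37 °C for at least 48 hr. Growth read as ATP-dependent luminescence (CellTiter-Glo, 30 min at RT).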
Gal4-VP16 FLuc – VP16 counterscreen qHTS for inhibitors of ROR gamma transcriptional activity; Drosophila S2 Gal4-VP16 UAS-luciferase, luminescence, 20 h; Potency, µM (series often up to 53.6 µM), for inactives: at the highest dose activity, negative = inhibition, hits mostly inhibitors; hit rate 3.5% among 310,000;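 note: Gal4-VP16 expression switched on by copper sulfate through the metallothionein promoter; potency is the fitted concentration of half-maximal effect; nearly all actives have a fitted effect of over 50% in size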
TDP1 cell CPT – qHTS for Inhibitors of human tyrosyl-DNA phosphodiesterase 1 (TDP1): qHTS in cells in presence of CPT | hit rate 12% among 420,000 | Potency, µM (top dose mostly 46.2 µM), without a hit: top-dose activity change, negative = growth inhibition, hits mostly inhibitors | AID 686979, 2013 | chicken DT40 Tdp1-/-;hTDP1 cells + 20 nM CPT, ATP luminescence, 48 h; note: potency is the fitted concentration of half-maximal effect; nearly all actives have a fitted effect of over 55% in size
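Cell growth measured by CellTiter-Glo luminescence after a minimum 48 h, 37 C compound exposure with 20 nM CPT in Tdp1-knockout DT40 cells stably expressing hTDP1, seeded 400/well; qHTS titration format.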
Starred values were filed as active, the others as inactive; u = inconclusive; x = not tested or not shown; [ ] = remark or other dose. Unless noted, calls come from the whole dose curve; as a rule, active = well fitted curve in the direction sought with a large enough effect; inconclusive = small, poorly fitted or top-dose-only effect, or another doubt; inactive = no such curve, though single readings can be large; an effect the other way counts as inactive or inconclusive. % is set by controls: 0 for no effect and ±100 for the full control effect.

SMILES	IL-1B inflam inh	RORgamma inh	ELG1 DNA repair	DT40 TDP1 no CPT	Gal4-VP16 FLuc	TDP1 cell CPT
Cc1cccc(-n2nc([N+](=O)[O-])c(=NCc3cccnc3)n2O)c1	22.4	u	23.5%	u	-9.4%	11.6µM*
CC(=O)c1ccc(N2CCN(C(=O)c3nn(C)c4c3CS(=O)(=O)c3ccccc3-4)CC2)cc1	-9.6	11.3%	-6.3%	u	-4.0%	u
CCCCNC(=O)c1cc2c(=O)n(CC)c3ccccc3c2s1	-20.3	12.0%	13.9%	23.1µM*	-8.1%	u
CCCn1c(-c2ccc(F)cc2)nc2c(NCCN3CCCC3)nc(C)nc21	x	-12.5%	x	x	3.3%	x
COc1ccc(S(=O)(=O)Nc2ccc(NC(C)=O)cc2)cc1	32.4	14.1%	-5.7%	u	9.5%	-18.0%
O=[N+]([O-])c1nn(-c2ccc(Cl)cc2)n(O)c1=NCc1ccncc1	u	-8.8%	-7.7%	10.3µM*	u	5.17µM*
CCOC(=O)N1CCN(C(=O)c2cn(CC)c3ccc(S(=O)(=O)N(C)C4CCCCC4)cc3c2=O)CC1	-7.7	6.2%	-5.4%	-11.1%	11.1%	-6.4%
CCOC(=O)C1=C(O)c2ccccc2C(=O)/C1=C\c1ccc(CC)cc1	u	4.47µM*	19.6%	20.6µM*	-1.0%[0.365 µM]	20.6µM*
CCN(CC)S(=O)(=O)c1ccc(C)c(NC(=S)NC2CCCCC2)c1	24.1	10µM*	u	14.6µM*	u	u
CC(C)c1cnc2c(c1SCc1cccc(C(F)(F)F)c1)c(=O)n(C)c(=O)n2C	x	x	x	23.1µM*	x	u
CC(C)c1ccc(Nc2nc(N3CCOCC3)nc(N3CCOCC3)n2)cc1	-8.4	x	x	18.4µM*	x	18.4µM*
CCOc1ccc(C(O)(c2ccccc2)C(CN2CCCC2)c2ccccc2)cc1 (stereo not drawn)	-60.9*	-2.5%	-13.5%	7.31µM*	0.2%	u
Cc1cccc(NC(=O)c2ccc(-c3ccccc3[N+](=O)[O-])o2)c1	-16.1	-13.9%	-10.9%	u	-14.4%	0.5%
Cc1cc(C)c(/C=C/c2onc(C)c2S(=O)(=O)N2CCC(C(=O)Nc3cccc(C)c3C)CC2)c(C)c1	x	x	x	6.51µM*	x	5.17µM*
COc1ccccc1N1CCN(C(=O)c2cc(-c3ccccc3O)on2)CC1	19.3	u	28.3%	18.4µM*	-3.1%	20.6µM*
Cc1cccc(N2CCn3c2nc2c3c(=O)n(C/C=C/c3ccccc3)c(=O)n2C)c1	x	x	x	11.2%	x	1.3%
COc1cccc(-c2cc(=O)c3cc(NC(=O)c4ccccc4)ccc3[nH]2)c1	170.4	u	-0.8%	4.11µM*	-15.2%	4.61µM*
CCc1c(C(=O)Nc2ccccc2C(N)=O)csc1C	3.5	-11.2%	u	-10.8%	-14.7%	-19.7%
C/C=C/C1=CC(=O)C[C@H](c2ccc(Cl)cc2)C1	-82.1*	x	19.7%	u	x	u
COc1cccc(CNC(=O)c2cc(S(=O)(=O)N3CCCCC3)cn2C)c1	x	x	x	u	x	-18.8%
COc1ccc(NC(=O)Nc2ccc3c(c2)C(=O)N([C@H](C)CO)C[C@@H](C)[C@@H](CN(C)C(=O)C2CCCCC2)OCCCC[C@H](C)O3)cc1	-24.0	x	x	23.1µM*	x	u
COc1cccc2c1Oc1ncccc1N(C(=O)CCC(=O)NCc1ccc(N(C)C)cc1)C2	x	x	x	-18.4%	x	u
COC(=O)N1CCCCC1c1cc(C(=O)Nc2ccc3c(c2)OCO3)no1 (stereo not drawn)	-0.3	x	x	-25.4%	x	-0.5%
Cc1ccc(CNc2ccc(N3C(=O)CCCC3=O)cc2[N+](=O)[O-])cc1	-7.2	-5.2%	2.2%	u	-7.2%	u

Compound activity: PubChem, National Center for Advancing Translational Sciences (NCATS)
